According to ChEMBL document CHEMBL3988442, “University of Dundee, Small-Polar-MMV Screening Library” (2021):
For some of these results: Entries with a potency or affinity are not part of this list.

Key:
Parameters in all cases: scale not given: direction of the effect not stated beside the values
[1] = target: Protein translocase subunit SecA (Escherichia coli (strain K12)) (UniProt P10408); experiment: Assay to Identify E. coli SecA ATPase Inhibitors; format: functional; conditions: 30 µM
[2] = target: T1, Ubiquitin-activating enzyme e1, putative (Leishmania donovani (strain BPK282A1)) (UniProt E9BSI1); experiment: Leishmania donovani Ubiquitin Activating Enzyme (LdE1); format: functional; conditions: 30 µM
T1 sequence (whole entry): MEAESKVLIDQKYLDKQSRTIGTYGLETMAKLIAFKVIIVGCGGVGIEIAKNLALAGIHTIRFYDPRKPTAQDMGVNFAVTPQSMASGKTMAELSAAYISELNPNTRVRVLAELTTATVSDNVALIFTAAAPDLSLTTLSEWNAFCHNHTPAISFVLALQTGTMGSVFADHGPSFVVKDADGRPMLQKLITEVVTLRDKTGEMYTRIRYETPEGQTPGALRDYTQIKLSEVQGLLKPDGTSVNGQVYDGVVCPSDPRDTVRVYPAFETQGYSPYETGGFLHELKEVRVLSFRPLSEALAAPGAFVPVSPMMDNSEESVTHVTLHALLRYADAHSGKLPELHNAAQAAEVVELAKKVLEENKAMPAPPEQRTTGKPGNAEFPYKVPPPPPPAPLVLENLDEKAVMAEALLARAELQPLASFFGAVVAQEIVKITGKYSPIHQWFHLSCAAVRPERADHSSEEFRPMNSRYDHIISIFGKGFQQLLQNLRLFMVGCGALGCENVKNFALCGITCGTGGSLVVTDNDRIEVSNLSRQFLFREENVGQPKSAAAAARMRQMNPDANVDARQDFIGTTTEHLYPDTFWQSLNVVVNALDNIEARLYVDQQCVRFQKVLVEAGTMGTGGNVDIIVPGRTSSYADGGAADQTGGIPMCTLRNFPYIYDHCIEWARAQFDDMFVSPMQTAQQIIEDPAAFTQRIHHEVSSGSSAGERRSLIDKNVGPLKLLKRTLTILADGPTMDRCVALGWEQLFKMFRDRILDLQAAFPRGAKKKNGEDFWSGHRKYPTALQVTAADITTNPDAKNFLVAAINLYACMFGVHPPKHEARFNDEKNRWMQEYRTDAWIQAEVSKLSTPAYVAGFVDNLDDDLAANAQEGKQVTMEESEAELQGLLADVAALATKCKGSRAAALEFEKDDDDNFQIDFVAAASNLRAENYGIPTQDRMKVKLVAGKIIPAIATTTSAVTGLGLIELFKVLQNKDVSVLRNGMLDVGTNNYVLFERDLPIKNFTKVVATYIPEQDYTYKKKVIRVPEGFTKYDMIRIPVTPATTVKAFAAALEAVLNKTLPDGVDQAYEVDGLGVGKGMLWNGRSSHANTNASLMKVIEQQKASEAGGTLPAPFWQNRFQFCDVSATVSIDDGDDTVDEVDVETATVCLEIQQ

[3] = target: AMP-activated protein kinase, AMPK (Homo sapiens) (UniProt P54646+O43741+P54619+Q9UGJ0+Q9Y478+Q13131+Q9UGI9); experiment: AMP-dependent Kinase enzyme assay. An in vitro enzyme assay that detects ADP turnover that is directly proportional to AMPK activity. This uses naive AMPK that is activated during the assay with MK-8722; format: functional; conditions: 30 µM
[4] = target: Sialic acid-binding Ig-like lectin 9 (Homo sapiens) (UniProt Q9Y336); experiment: Hs-Siglec9 ALPHAscreen SOP 20170721; conditions: 10 µM
Sequence of Sialic acid-binding Ig-like lectin 9 (Homo sapiens) (Q9Y336 whole entry): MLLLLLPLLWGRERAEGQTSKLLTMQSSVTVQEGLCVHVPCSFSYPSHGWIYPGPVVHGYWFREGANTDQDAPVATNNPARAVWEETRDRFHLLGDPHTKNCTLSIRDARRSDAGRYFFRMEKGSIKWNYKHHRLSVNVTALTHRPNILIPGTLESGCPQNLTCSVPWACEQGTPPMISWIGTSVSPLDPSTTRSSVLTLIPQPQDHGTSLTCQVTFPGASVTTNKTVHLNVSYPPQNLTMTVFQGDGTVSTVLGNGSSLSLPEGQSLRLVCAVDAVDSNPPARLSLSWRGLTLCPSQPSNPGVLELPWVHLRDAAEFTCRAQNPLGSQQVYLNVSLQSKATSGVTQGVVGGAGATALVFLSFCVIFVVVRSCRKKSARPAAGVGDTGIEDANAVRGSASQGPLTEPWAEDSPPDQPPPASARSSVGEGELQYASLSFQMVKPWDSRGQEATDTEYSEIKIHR

Trypanosoma cruzi = experiment: Trypanosoma cruzi phosphomannomutase and mannose-1-phosphate guanylyltransferase assay; format: functional; conditions: 10 µM
[5] = target: T2, Arginase-2, mitochondrial (Homo sapiens) (UniProt P78540); experiment: in vitro enzyme assay to detect the production of urea directly proportional to the activity of Arginase II; format: functional; conditions: 33.3 µM; note: in the data most compounds retested in dose-response had high values
T2 sequence (whole entry): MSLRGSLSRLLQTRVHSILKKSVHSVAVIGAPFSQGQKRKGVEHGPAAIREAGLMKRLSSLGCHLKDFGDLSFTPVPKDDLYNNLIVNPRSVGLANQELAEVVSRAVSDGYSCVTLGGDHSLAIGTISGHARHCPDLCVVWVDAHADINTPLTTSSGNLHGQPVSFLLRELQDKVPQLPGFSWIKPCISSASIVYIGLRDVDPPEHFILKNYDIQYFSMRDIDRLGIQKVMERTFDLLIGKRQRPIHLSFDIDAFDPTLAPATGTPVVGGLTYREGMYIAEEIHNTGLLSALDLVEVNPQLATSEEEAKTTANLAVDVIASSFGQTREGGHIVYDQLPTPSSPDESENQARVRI

[6] = target: T3, Proteasome subunit beta (Trypanosoma cruzi) (UniProt O96673); experiment: Trypanosoma cruzi proteasome chymotrypsin-like activity (TcProtChymo) assay.; note: in the data most compounds retested in dose-response had high values; format: functional; conditions: 9.37 µM
T3 sequence (whole entry): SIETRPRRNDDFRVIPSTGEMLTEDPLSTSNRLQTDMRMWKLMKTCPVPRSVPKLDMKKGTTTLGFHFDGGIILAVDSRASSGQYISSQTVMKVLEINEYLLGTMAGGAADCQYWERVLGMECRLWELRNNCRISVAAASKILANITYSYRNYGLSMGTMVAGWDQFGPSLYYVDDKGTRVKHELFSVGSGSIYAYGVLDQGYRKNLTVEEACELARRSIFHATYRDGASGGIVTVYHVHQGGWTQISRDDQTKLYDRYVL

Homo sapiens = organism: Homo sapiens; experiment: To identify inhibition of the IFN signalling (Jak-Stat) pathway via expression of an eGFP reporter gene under the control of an IFN-stimulated response element (ISRE) containing MxA promoter.; format: functional; conditions: 30 µM
[7] = target: T4, Tyrosyl-tRNA synthetase, putative (Trypanosoma cruzi (strain CL Brener)) (UniProt Q4DSP6); experiment: Trypanosoma cruzi tyrosyl tRNA synthetase (TcYRS) _High Tyrosine SOP; format: functional; conditions: 30 µM; note: in the data most compounds retested in dose-response had high values
T4 sequence (whole entry): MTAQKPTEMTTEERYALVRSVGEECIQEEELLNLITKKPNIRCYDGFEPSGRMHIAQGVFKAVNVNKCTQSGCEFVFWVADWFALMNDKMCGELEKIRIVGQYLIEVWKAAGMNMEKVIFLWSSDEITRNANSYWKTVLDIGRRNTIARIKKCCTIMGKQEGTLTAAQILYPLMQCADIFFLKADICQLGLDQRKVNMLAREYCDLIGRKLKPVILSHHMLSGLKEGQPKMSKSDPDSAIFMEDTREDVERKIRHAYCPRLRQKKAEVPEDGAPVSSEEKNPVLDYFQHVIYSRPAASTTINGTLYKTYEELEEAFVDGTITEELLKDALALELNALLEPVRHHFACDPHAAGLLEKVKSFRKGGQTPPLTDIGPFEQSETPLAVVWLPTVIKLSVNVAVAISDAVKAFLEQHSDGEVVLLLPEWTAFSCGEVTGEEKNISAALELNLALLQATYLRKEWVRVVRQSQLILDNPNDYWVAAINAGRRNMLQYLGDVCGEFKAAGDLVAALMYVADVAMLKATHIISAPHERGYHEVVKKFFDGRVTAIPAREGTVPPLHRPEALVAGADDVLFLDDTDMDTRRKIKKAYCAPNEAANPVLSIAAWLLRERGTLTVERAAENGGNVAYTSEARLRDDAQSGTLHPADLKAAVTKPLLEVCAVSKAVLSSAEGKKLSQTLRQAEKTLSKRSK

[8] = target: T4, Tyrosyl-tRNA synthetase, putative (Trypanosoma cruzi (strain CL Brener)); experiment: Trypanosoma cruzi tyrosyl tRNA synthetase (TcYRS) SOP; format: functional; conditions: 30 µM
[9] = target: Chromo domain-containing protein 1 (Saccharomyces cerevisiae (strain ATCC 204508 / S288c) (Baker's yeast)) (UniProt P32657); experiment: ScCHD-1 Enzyme Inhibition Assay; format: functional; conditions: 30 µM; note: in the data most compounds retested in dose-response had high values
Sequence of Chromo domain-containing protein 1 (Saccharomyces cerevisiae (strain ATCC 204508 / S288c) (Baker's yeast)) (P32657 whole entry, the tested form may be a part): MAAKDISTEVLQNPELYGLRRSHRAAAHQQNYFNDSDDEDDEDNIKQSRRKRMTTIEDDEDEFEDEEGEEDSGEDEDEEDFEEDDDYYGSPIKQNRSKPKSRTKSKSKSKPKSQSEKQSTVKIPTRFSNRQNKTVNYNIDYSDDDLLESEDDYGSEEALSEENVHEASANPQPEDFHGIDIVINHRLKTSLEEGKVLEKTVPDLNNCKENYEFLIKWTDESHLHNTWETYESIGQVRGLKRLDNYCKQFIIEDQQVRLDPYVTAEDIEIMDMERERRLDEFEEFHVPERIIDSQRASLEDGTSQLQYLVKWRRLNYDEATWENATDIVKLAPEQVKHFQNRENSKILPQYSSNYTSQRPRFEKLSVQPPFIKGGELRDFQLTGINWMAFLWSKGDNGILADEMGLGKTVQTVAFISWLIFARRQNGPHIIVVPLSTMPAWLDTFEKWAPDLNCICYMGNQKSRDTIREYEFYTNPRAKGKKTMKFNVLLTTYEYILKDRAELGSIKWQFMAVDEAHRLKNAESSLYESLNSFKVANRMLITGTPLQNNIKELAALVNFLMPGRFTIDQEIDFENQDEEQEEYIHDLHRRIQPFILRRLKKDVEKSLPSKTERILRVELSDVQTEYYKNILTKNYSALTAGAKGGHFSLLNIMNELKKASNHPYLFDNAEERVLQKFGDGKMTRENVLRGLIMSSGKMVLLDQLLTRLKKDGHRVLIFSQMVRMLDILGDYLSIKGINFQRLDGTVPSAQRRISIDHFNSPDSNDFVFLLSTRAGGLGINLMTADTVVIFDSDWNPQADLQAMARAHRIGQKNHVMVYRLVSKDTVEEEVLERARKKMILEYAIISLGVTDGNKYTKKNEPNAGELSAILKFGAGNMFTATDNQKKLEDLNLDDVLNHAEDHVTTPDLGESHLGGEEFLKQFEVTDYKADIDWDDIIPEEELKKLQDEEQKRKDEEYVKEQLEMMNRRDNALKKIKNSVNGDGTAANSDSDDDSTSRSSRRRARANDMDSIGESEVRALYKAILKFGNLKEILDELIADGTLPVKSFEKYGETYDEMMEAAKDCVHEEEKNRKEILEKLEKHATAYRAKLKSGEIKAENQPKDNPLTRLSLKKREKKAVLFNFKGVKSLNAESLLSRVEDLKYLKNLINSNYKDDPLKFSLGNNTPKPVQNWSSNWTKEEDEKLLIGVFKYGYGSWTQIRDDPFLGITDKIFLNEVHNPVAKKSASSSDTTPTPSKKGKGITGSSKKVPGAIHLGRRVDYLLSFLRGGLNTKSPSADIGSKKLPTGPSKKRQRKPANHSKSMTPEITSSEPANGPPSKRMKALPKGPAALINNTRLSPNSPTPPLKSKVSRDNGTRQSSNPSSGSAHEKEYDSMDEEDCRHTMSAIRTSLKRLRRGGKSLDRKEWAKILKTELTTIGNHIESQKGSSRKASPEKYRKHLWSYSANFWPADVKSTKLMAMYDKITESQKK

Sequence of Protein translocase subunit SecA (Escherichia coli (strain K12)) (P10408 whole entry): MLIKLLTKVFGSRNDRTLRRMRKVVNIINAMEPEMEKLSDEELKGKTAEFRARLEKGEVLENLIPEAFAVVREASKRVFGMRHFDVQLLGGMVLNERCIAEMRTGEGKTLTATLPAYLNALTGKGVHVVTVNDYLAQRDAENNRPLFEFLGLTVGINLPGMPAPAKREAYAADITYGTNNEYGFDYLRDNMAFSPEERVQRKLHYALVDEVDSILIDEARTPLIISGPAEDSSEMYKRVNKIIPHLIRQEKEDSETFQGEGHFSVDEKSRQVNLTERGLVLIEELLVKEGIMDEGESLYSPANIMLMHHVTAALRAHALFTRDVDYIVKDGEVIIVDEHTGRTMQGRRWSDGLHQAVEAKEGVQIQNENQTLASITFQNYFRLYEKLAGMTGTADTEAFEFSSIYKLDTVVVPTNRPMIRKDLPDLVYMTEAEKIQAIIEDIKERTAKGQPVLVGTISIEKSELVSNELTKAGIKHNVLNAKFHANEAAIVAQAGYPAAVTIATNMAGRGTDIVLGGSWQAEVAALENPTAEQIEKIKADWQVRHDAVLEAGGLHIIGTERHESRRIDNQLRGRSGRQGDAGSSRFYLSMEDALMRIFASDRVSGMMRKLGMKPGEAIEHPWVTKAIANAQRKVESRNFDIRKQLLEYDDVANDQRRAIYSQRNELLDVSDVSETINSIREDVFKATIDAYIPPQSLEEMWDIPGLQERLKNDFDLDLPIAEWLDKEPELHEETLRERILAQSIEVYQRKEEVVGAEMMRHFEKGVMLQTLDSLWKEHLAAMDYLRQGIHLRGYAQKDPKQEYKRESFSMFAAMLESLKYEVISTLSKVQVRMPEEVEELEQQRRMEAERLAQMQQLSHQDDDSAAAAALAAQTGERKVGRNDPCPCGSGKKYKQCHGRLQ

Structure (SMILES) | Percent Effect [1] [%] | Percent Effect [2] [%] | Percent Effect [3] [%] | Percent Effect [4] [%] | Percent Effect (Trypanosoma cruzi) [%] | Percent Effect [5] [%] | Percent Effect [6] [%] | Percent Effect (Homo sapiens) [%] | Percent Effect [7] [%] | Percent Effect [8] [%] | Percent Effect [9] [%]
O=C(NC1CCC1)[C@@H]1C[C@@H]2CCN(Cc3cccs3)C[C@@H]2O1 | -2.68 | -2.67 | 10.9 | -2.43 | -0.197 | 2.56 | 7.67 | 28.3 | 3.19 | 11.5 | -2.54
COc1ccc(NCc2nc(=O)n(CCC(C)C)[nH]2)cc1 | -3.47 | 10.5 | 11.6 | 5.94 | -0.0974 | -8.28 | 8.92 | -19 | 4.25 | 10.4 | -2.13
COc1cccc(CCC(=O)N2CCCCC2Cn2cccn2)c1 (stereo not given) | -4.9 | 7.79 | 6.53 | 2.3 | 1.47 | 1.9 | 3.31 | 9.7 | 0.952 | 2.35 | -13.2
CCc1nc(C(=O)N2CCCC2)nn1-c1ccccc1Cl | -7.61 | 10.5 | -8.39 | 16.4 | 4.95 | 2.16 | 2.62 | 4.97 | 7.39 | 18.5 | -7.11
CCc1nnsc1C(=O)N1CCOC(c2nc(C)n[nH]2)C1 (stereo not given) | -5.12 | 8.86 | -2.61 | -4.1 | 0.718 | -0.215 | 8.23 | -0.829 | 5.21 | 17.7 | -30.2
COc1ccnc(N2CCN(C(=O)Cc3ccc(C)s3)CC2)n1 | -2.28 | -2.6 | 5.06 | 8.15 | 2.84 | -0.632 | 13.8 | -7.95 | 9.52 | 25.9 | -9.7
CC(=O)Nc1nc(C2CCN(CC(N)=O)CC2)cs1 | -1.36 | -6.76 | 6.42 | 5.54 | -4.35 | 3.48 | -3.9 | 5.69 | 0 | -3.9 | 11
O=C(CO)N1CCC(c2cncc(-c3cccc(Cl)c3)n2)CC1 | -2.26 | -2.67 | 27.8 | -7.86 | 8.27 | 138 | 15.9 | 6.85 | 11.7 | 16.7 | -5.15
CN(CC(=O)N1CCN(c2ccccc2F)CC1)c1cnccn1 | -1.13 | 16.2 | -1.85 | 4.66 | -0.0929 | -5.73 | 6.82 | 12.1 | 5.94 | 15.8 | -7.13
Cc1ccc(CNC(c2ccccc2)c2nccn2C)cc1C (stereo not given) | -0.655 | 18.9 | -5.59 | 9.13 | 2.32 | -0.554 | 8.08 | 30.7 | 10.9 | 25.6 | -5.06
O=C(c1ncccn1)N1C[C@H]2CCC[C@@]2(COCC2CCOCC2)C1 | -5.07 | 10.8 | 1.99 | -7.31 | 6.16 | -0.319 | 19.9 | 25.2 | 6.49 | 15.4 | 2.35
Cc1nn(C)c(N2CCOCC2)c1CNCc1ccnc(N(C)C)c1 | -1.81 | 10.4 | -5.9 | -0.165 | -2.64 | 0.21 | 10.6 | 25.3 | 3.81 | 14.1 | -2.85
Cc1nn(CC(=O)N2CCC(Nc3cccnn3)CC2)c(C)c1Cl | -7.99 | 10.5 | -2.51 | 1.71 | 10.3 | -4.6 | 4.68 | 14.1 | 6.37 | 19.5 | -11.8
O=C(c1cccnc1)N1CCCC2(CCN(c3ccsc3)C2=O)C1 (stereo not given) | -2.21 | 10.4 | 15.5 | -9.57 | -8.19 | 11 | 20.9 | 9.28 | -7.41 | 1.28 | -9.17
CC(C)c1nn(C)c(Cl)c1CNC1CCOc2ccccc21 (stereo not given) | -3.65 | 8.11 | -0.168 | 9.16 | 2.32 | 0.185 | -1.79 | 31.4 | 8.91 | 23.2 | -2.97
O=C(CCC1CCCC1)NCCn1nc(C2CCNC2)c2cccnc21 (stereo not given) | -0.0662 | 0 | 8.6 | 2.58 | 4.53 | -0.699 | 3.26 | -34.5 | 3.19 | 6.41 | -1.12
O=C1OC2(CCN(C3CCCOC3)CC2)CN1CCc1ccccc1 (stereo not given) | -0.187 | 7.79 | -6.88 | 5.02 | -3.64 | -11 | 14 | 15.6 | 3.23 | 6.17 | 0.643
COCCN1C(=O)[C@]2(CC[C@@H]3CN(C(=O)NC4CCCC4)C[C@@H]32)N=C1C | -2.35 | 8 | -3.34 | 5.66 | 4.83 | -52.5 | 6.84 | -7.18 | -7.29 | 10 | -9.58
CC(=O)N1CCC(c2ccnc(Nc3cnccn3)n2)C1 (stereo not given) | -0.594 | 13.3 | 12.9 | 1.15 | -4.72 | -4.43 | 5.73 | 5.13 | 4.25 | 16.7 | -5.82
O=C(Cn1cccn1)NCC1(c2ccccc2)CC1 | -4.9 | 2.6 | 0.192 | -7.24 | -2.25 | 2.74 | -1.86 | 23.2 | -0.952 | -2.35 | -6.03
